From PubChem BioAssay (Tox21)
Values without a mark were called inactive. Inconclusive results are not listed. Entries that show only a call come without a potency. Activity calls are given as the source filed them. Unless noted, the call rests on the fitted dose curve; in most records, active means well fitted curve in the direction sought with a large enough effect in the repeat runs; inconclusive means weak or mixed curves; inactive means no such curve, though single readings can be large; an effect the other way counts as inactive or inconclusive.

What was measured:
[1] = qHTS assay to identify small molecule antagonists of the estrogen receptor alpha (ER-alpha) signaling pathway using the BG1 cell line in the presence of 0.1 nM 17-beta-estradiol - cell viability counter screen (AID 1259241); further: nearly all actives have a fitted effect of over 40% in size
Method in brief: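 VM7Luc4E2 cells (endogenous ER-alpha, 4×ERE-luciferase), hormone-starved 5 days in charcoal-stripped FBS, were treated with compounds plus 0.1 nM 17beta-estradiol for 22 hr at 37C; viability read in same wells as CellTiter-Fluor live-cell protease fluorescence.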

[2] = qHTS assay to identify small molecule antagonists of the androgen receptor (AR) signaling pathway using the MDA cell line in the presence of 0.5 nM R1881 - cell viability counter screen (AID 1259242); further: nearly all actives have a fitted effect of over 45% in size
Method in brief: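 MDA-kb2 cells (MMTV-luciferase, AR/GR responsive) were treated with compounds plus 0.5 nM R1881 (final) for 16 hr at 37C, 0% CO2. Viability was then read in the same wells as live-cell protease fluorescence (CellTiter-Fluor, 30 min).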

[3] = target: Estrogen receptor (Homo sapiens) (UniProt P03372); experiment: qHTS assay to identify small molecule antagonists of the estrogen receptor alpha (ER-alpha) signaling pathway using the BG1 cell line in the presence of 0.1 nM 17-beta-estradiol (AID 1259244); further: nearly all actives have a fitted effect of over 50% in size
Chain of Estrogen receptor (Homo sapiens) (P03372 whole entry, looked up): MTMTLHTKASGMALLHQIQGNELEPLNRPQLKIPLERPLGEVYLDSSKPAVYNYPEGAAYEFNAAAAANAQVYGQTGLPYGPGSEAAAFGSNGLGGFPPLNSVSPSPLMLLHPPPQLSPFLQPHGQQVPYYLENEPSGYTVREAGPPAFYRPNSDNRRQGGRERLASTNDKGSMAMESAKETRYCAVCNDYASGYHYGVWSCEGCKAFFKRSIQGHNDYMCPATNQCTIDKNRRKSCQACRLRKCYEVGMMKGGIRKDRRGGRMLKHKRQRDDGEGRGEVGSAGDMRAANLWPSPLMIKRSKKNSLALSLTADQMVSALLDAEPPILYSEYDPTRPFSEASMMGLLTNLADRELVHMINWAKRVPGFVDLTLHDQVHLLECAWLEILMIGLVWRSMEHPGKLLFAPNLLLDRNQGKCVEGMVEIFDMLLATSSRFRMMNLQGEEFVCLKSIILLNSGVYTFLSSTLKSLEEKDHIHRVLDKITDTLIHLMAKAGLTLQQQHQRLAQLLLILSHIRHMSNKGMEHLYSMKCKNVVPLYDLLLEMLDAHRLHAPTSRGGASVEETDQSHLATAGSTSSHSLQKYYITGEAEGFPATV
Method in brief: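 VM7Luc4E2 cells (endogenous full-length ER-alpha, 4×ERE-luciferase), kept 5 days in phenol red-free, charcoal-stripped FBS medium; 4,000 cells/well. Compounds added with 0.1 nM (final) 17beta-estradiol, 22 hr at 37C; luminescence read with ONE-Glo after 30 min.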

[4] = qHTS assay to identify small molecule HDAC inhibitors (AID 1259364); further: nearly all actives have a fitted effect of over 45% in size; further: potency means the concentration at half of the fitted maximal effect
Method in brief: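 Wild-type HCT-116 cells, plated overnight at 37 C, exposed to compounds 2 hr at 37 C; luminogenic HDAC-Glo substrate then added 30 min at room temperature. Luminescence reports relative endogenous class I/II HDAC activity.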

[5] = qHTS assay to identify small molecule HDAC inhibitors - cell viability counter screen (AID 1259365); further: series mostly up to about 92 µM; nearly all actives have a fitted effect of over 50% in size
Method in brief: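 Wild-type HCT-116 cells were seeded at 1,500 per well, incubated overnight at 37 C, then exposed to compounds in DMSO for 2hr. Viability was read by CellTiter-Glo luminescence after 30min at room temperature.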

[6] = qHTS assay to identify small molecule agonists of the sonic hedgehog signaling (Shh) pathway - cell viability counter screen (AID 1259366); further: nearly all actives have a fitted effect of over 50% in size
Method in brief: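 NIH/3T3-derived 3T3 Gli1-Luc cells (stable Gli1-responsive firefly luciferase reporter) were seeded, rested 4 hr at 37 C/5% CO2, then exposed to compounds in DMSO for 24 hr; viability was read by CellTiter-Fluor fluorescence in the same wells.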

[7] = qHTS assay to identify small molecule antagonists of the sonic hedgehog signaling (Shh) pathway - cell viability counter screen (AID 1259367); further: nearly all actives have a fitted effect of over 55% in size
Method in brief: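 After a 4 hr settling period, 3T3 Gli1-Luc cells were treated with DMSO-dissolved chemicals and conditioned medium, kept 24 hr at 37C in 5% CO2, and assayed for viability by CellTiter-Fluor fluorescence following 1 hr reagent incubation.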

[8] = qHTS assay to identify small molecule agonists of the sonic hedgehog signaling (Shh) pathway (AID 1259368; calls by dose curve; further: series mostly up to about 92 µM; nearly all actives have a fitted effect of over 15% in size)
Method in brief: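 NIH/3T3-derived 3T3Gli1-Luc cells with stably integrated Gli1-driven firefly luciferase, 2,000 cells/well, compounds added after 4 hr. Incubated 24 hr at 37C, 5% CO2; luminescence read after 30 min with luciferase reagent at room temperature.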

[9] = qHTS assay to identify small molecule antagonists of the sonic hedgehog signaling (Shh) pathway (AID 1259369; calls by dose curve; further: nearly all actives have a fitted effect of over 45% in size; further: potency means the concentration at half of the fitted maximal effect)
Method in brief: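 NIH/3T3-derived Gli1-Luc reporter cells plated 4 h, dosed with compound, then stimulated with conditioned medium for 24 h at 37 C. Firefly luciferase luminescence read after 30 min with detection reagent at room temperature.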

[10] = qHTS assay to identify small molecule agonists of the androgen receptor (AR) signaling pathway in the presence of an antagonist - cell viability counter screen (AID 1259379);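 further: MDA-kb2 human breast cancer cells carrying an MMTV luciferase reporter; series mostly up to about 92 µM; nearly all actives have a fitted effect of over 25% in size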
Method in brief: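 MDA-kb2 cells (MMTV-luciferase, AR/GR), 3,000/well, 5 h attachment, then 3.0 µM nilutamide (final) and compounds at 15 concentrations. Viability by CellTiter-Fluor fluorescence after 16 h at 37 °C, 0% CO2, in the reporter wells.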

[11] = qHTS assay to identify small molecule agonists of the estrogen receptor beta (ER-beta) signaling pathway - cell viability counter screen (AID 1259380); further: nearly all actives have a fitted effect of over 30% in size
Method in brief: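 ER-beta-UAS-bla HEK293T cells in medium with 2% charcoal-stripped FBS, pre-incubated 6 hr, then treated 16 hr at 37C. Cytotoxicity read in the same wells by CellTiter-Glo luminescence after 30 min at room temperature.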

[12] = qHTS assay to identify small molecule antagonists of the estrogen receptor beta (ER-beta) signaling pathway - cell viability counter screen (AID 1259382); further: series mostly up to about 92 µM; nearly all actives have a fitted effect of over 55% in size
Method in brief: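 ER-beta-UAS-bla HEK293T cells in 2% charcoal-stripped FBS medium, treated with compound plus 1 nM 17-beta-estradiol for 16 h at 37C. Viability read by CellTiter-Glo luminescence after 30 min at room temperature in the same wells.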

[13] = target: Estrogen receptor (Homo sapiens) (UniProt P03372); experiment: qHTS assay to identify small molecule agonists of the estrogen receptor alpha (ER-alpha) signaling pathway in the presence of an antagonist (AID 1259383; calls by dose curve; further: top concentration of the series differs between compounds; nearly all actives have a fitted effect of over 15% in size)
Method in brief: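 VM7Luc4E2 cells express endogenous full-length ER-alpha with an ERE-luciferase reporter and were hormone-deprived for 5 days. Compounds at 15 concentrations were added with 10.0nM ICI-182,780 for 22hr at 37C. Luminescence was read with ONE-Glo.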

[14] = qHTS assay to identify small molecule agonists or antagonists of the thyroid stimulating hormone receptor (TSHR) signaling pathway - wild type cell line counter screen (AID 1259384; calls by dose curve)
Method in brief: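 Wild-type HEK293 cells were plated 18 h at 37 C/5% CO2, pin-dosed with compound plus Ro20-1724 medium, held 30 min at room temperature, then given cAMP-d2 and anti-cAMP-cryptate; fluorescence was read after 1 h. Fifteen concentrations, triplicate.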

[15] = target: Thyrotropin receptor (Homo sapiens) (UniProt P16473); experiment: qHTS assay to identify small molecule antagonists of the thyroid stimulating hormone receptor (TSHR) signaling pathway (AID 1259385; calls by dose curve; further: nearly all actives have a fitted effect of over 20% in size)
Chain of Thyrotropin receptor (Homo sapiens) (P16473 whole entry, looked up): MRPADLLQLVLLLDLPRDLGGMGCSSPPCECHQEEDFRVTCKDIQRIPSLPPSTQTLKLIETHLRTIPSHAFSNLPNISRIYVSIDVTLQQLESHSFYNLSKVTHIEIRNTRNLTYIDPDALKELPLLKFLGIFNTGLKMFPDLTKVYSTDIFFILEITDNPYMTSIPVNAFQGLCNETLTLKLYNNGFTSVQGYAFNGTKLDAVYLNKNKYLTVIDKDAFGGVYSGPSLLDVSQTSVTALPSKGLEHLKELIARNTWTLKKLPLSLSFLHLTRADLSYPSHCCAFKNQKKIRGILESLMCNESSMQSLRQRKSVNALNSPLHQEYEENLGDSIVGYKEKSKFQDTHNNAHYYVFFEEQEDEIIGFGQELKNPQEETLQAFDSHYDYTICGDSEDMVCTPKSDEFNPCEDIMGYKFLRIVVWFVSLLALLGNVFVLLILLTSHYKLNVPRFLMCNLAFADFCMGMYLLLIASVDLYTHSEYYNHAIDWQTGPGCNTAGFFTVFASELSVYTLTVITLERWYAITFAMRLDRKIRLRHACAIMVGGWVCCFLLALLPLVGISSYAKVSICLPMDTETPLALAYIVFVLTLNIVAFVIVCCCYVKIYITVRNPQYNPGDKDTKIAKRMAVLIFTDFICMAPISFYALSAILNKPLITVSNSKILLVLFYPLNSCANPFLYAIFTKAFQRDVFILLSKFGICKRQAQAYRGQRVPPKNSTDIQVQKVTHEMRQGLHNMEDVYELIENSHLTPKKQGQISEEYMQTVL
Method in brief: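 TSHR-HEK293 cells were plated and held 18 h at 37C/5% CO2, then given compound plus Ro20-1724 and stimulated with TSH at 1.5 ng/mL final. After 30 min at room temperature, cAMP was detected with cAMP-d2/anti-cAMP-cryptate (1 h) by fluorescence.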

[16] = target: Estrogen receptor beta (Homo sapiens) (UniProt Q92731); experiment: qHTS assay to identify small molecule agonists of the estrogen receptor beta (ER-beta) signaling pathway (AID 1259377; active means well fitted activation curve with a large enough effect in the signal ratio in the repeat runs, not every such curve was filed as active; the % refers to the signal ratio)
Chain of Estrogen receptor beta (Homo sapiens) (Q92731 whole entry, looked up): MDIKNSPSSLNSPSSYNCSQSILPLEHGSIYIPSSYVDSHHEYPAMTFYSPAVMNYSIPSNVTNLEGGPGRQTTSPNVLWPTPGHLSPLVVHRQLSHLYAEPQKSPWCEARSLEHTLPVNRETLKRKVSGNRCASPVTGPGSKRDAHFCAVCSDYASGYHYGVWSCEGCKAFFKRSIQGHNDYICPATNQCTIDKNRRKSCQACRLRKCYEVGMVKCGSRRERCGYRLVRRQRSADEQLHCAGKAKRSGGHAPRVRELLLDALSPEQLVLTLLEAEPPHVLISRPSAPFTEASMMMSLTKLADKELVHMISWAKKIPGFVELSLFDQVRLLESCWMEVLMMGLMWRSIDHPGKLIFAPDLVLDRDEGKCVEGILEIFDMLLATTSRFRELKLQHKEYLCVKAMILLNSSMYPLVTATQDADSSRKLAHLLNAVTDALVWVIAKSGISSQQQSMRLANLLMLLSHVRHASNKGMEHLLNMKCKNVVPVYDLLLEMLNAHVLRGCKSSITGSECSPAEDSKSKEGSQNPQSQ
Method in brief: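 ER-beta-UAS-bla HEK293T (GripTite) cells carrying a UAS-driven beta-lactamase reporter, in medium with 2% charcoal-stripped FBS, were exposed to compounds for 16 hr at 37C; LiveBLAzer B/G FRET substrate was then added and fluorescence read after 2 hours at room temperature.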

[17] = target: Estrogen receptor beta (Homo sapiens) (UniProt Q92731); experiment: qHTS assay to identify small molecule antagonists of the estrogen receptor beta (ER-beta) signaling pathway (AID 1259378; active means well fitted inhibition curve with a large enough effect in the signal ratio in the repeat runs, not every such curve was filed as active; the % refers to the signal ratio)
Method in brief: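 ER-beta-UAS-bla HEK293T (GripTite) cells in 2% charcoal-stripped FBS medium were preincubated 6 hr at 37C, dosed with compound, then stimulated with 1 nM E2 (final) for 16 hr; beta-lactamase reporter read by B/G FRET fluorescence after 2 hr substrate loading.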

[18] = target: Androgen receptor (Homo sapiens) (UniProt P10275); experiment: qHTS assay to identify small molecule agonists of the androgen receptor (AR) signaling pathway in the presence of an antagonist (AID 1259381; calls by dose curve; further: nearly all actives have a fitted effect of over 15% in size)
Chain of Androgen receptor (Homo sapiens) (P10275 whole entry, looked up): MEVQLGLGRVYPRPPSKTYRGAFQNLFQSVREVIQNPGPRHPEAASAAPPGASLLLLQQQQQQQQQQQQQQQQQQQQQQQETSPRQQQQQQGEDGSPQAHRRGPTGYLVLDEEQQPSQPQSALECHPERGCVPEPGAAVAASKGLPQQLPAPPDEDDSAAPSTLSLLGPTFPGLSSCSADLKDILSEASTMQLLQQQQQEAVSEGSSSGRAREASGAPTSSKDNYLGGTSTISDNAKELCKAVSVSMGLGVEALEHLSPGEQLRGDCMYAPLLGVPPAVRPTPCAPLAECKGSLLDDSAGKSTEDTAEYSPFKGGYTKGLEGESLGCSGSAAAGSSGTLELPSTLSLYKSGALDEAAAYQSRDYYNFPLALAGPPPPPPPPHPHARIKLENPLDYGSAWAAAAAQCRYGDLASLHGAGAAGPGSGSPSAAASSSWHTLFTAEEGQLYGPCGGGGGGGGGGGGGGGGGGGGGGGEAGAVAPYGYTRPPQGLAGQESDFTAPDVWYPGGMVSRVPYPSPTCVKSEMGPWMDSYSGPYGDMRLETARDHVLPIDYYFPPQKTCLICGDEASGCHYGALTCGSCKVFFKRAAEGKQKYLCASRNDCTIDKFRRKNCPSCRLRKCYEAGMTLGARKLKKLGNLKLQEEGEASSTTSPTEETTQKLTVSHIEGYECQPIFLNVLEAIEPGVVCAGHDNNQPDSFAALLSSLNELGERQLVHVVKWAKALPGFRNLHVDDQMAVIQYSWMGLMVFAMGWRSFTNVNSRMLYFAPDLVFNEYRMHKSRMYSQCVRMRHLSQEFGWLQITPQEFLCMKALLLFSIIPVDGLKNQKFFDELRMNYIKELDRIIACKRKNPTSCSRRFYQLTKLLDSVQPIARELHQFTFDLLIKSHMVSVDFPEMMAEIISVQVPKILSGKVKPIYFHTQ
Method in brief: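 MDA-kb2 cells carrying MMTV-luciferase (AR/GR responsive), 3,000 cells/well, co-treated with 3.0 uM nilutamide final. Compounds at 15 concentrations, 16 hr at 37C without CO2. Luciferase luminescence read after 30 min with ONE-Glo.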

SMILES | outcome [1] | outcome [2] | Potency [3] | Potency [4] | outcome [5] | Potency [6] | Potency [7] | outcome [8] | Potency [9] | Potency [10] | Potency [11] | Potency [12] | Potency [13] | Potency [14] | Potency [15] | outcome [16] | Potency [17] | Potency [18]
O=[N+]([O-])c1cccc2cccnc12 | inactive | inactive | inactive | inactive | inactive | inactive | inactive | inactive | inactive | inactive | inactive | inactive | inactive | inactive | inactive | – | – | –
O=C(O)C(Br)CBr (stereo unspecified) | inactive | inactive | inactive | inactive | inactive | inactive | inactive | inactive | – | inactive | inactive | inactive | inactive | inactive | inactive | inactive | inactive | –
OCCSCSCCO | inactive | inactive | inactive | inactive | inactive | inactive | inactive | – | – | inactive | inactive | inactive | inactive | inactive | inactive | – | inactive | –
CCN(CC)c1nc(C)cc(OP(=S)(OC)OC)n1 | inactive | inactive | inactive | inactive | inactive | inactive | inactive | inactive | – | inactive | – | – | inactive | – | inactive | inactive | inactive | –
C[N+](=O)[O-] | inactive | inactive | inactive | inactive | inactive | inactive | inactive | inactive | inactive | inactive | inactive | inactive | inactive | inactive | – | – | – | –
c1cc[c]([Hg][c]2ccccc2)cc1 | inactive | inactive | inactive | 2.43 µM (active) | inactive | inactive | – | inactive | 0.545 µM (active) | inactive | inactive | inactive | – | inactive | inactive | inactive | inactive | inactive
CCC/C(=N\OCC)C1=C(O)CC(CC(C)SCC)CC1=O (stereo unspecified) | inactive | inactive | inactive | inactive | inactive | inactive | – | inactive | 30.8 µM (active) | inactive | inactive | inactive | inactive | inactive | inactive | inactive | inactive | –
[Cl][Sn]([Cl])([Cl])[Cl] | inactive | inactive | inactive | inactive | inactive | inactive | inactive | inactive | inactive | inactive | inactive | inactive | inactive | – | – | – | – | –
CCOP(=S)(OCC)Oc1nc(Cl)n(C(C)C)n1 | inactive | inactive | inactive | inactive | inactive | inactive | inactive | inactive | inactive | inactive | inactive | inactive | inactive | inactive | – | – | – | –
OCCBr | inactive | inactive | inactive | inactive | inactive | inactive | inactive | inactive | inactive | inactive | inactive | – | – | inactive | inactive | – | inactive | –
CNC(=O)Oc1ccc(N(C)C)c(C)c1 | inactive | inactive | inactive | inactive | inactive | – | inactive | inactive | inactive | inactive | inactive | inactive | inactive | inactive | inactive | – | – | –
CCCCP(CCCC)CCCC | inactive | inactive | inactive | inactive | inactive | inactive | inactive | – | – | inactive | – | inactive | – | inactive | inactive | – | inactive | –
CCSC(=O)N(CC)C1CCCCC1 | inactive | inactive | inactive | inactive | inactive | inactive | inactive | inactive | inactive | inactive | inactive | – | inactive | inactive | inactive | – | – | –
BrCCCCCCBr | inactive | inactive | inactive | inactive | inactive | inactive | inactive | inactive | – | inactive | – | inactive | – | inactive | inactive | – | inactive | –
CCCCOC(=O)[C@@H](C)Oc1ccc(Oc2ccc(C#N)cc2F)cc1 | inactive | inactive | inactive | inactive | inactive | inactive | inactive | inactive | – | inactive | inactive | inactive | inactive | inactive | – | – | inactive | –
O=[N+]([O-])c1ccc(CBr)cc1 | inactive | inactive | inactive | inactive | inactive | inactive | inactive | inactive | inactive | inactive | inactive | – | inactive | inactive | inactive | – | – | –
ClCCCN1CCN(c2cccc(Cl)c2)CC1 | inactive | inactive | inactive | inactive | inactive | inactive | inactive | inactive | inactive | inactive | inactive | inactive | inactive | inactive | inactive | – | – | –
N#CCCC#N | inactive | inactive | inactive | inactive | inactive | – | inactive | inactive | inactive | inactive | inactive | inactive | inactive | – | – | inactive | inactive | –
COc1cc(OC)nc(NC(=O)NS(=O)(=O)c2ncccc2C(=O)N(C)C)n1 | inactive | inactive | inactive | inactive | inactive | inactive | inactive | inactive | – | inactive | inactive | inactive | inactive | inactive | inactive | inactive | inactive | –
